This is a sample that favours compounds with a hit; in the whole collection about 3.6% have one here.
HepG2 viability: kills HepG2 cells in TGF-b inhibitor counter-screen | HepG2 CAGA-GFP viability, ATP luminescence, 18 h | Potency, µM (top dose mostly 46.1 µM), inactives show at the top dose activity change, negative = cytotoxicity, actives largely listed as cytotoxic | 410,000 tested, 0.76% active
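HepG2 CAGA-GFP cells (1000/well, DMEM with 1% FBS) received compound, then TGF-beta at 500 pg/mL final, and were incubated 18 hours at 37 degrees C. Viability was read by CellTiter-Glo luminescence. Media-only wells were set as complete cell-killing and DMSO as no toxicity.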
Nrf2 ARE act: Nrf2 pathway activation; Potency, µM (doses to about 46.1 µM), without a hit: at the highest dose activation, usual class: activators; AID 624171; AREc32 ARE-luciferase reporter (MCF7-derived line), luminescence, 24 h; 410,000 tested, 0.31% active; also: % of control where 0% means no effect; nearly all actives have a fitted effect of over 65% in size
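AREc32_Fluc, 1000 cells/well, OPTI-MEM + 5% FBS, o/n 37 deg C 5% CO2; 23 nL cpd by pin tool, 24 hr; Steady-Glo 30 min RT, luminescence.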
A549 viability: counter-screen for Nrf2 inhibitors: cytotoxicity in A549 cells; A549 ARE-Fluc cells, CellTiter-Fluor viability, 18-24 h; Potency, µM (series often up to 46 µM), inactives show at the highest dose activity change, negative = cytotoxicity, most hits filed as inhibitors; 390,000 tested, 0.16% active; AID 504648; also: % is scaled to controls: 0 for no effect and ±100 for the full control effect
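Cytotoxicity counterscreen: CellTiter-Fluor fluorescence was measured in A549 ARE_Fluc cells after 18-24 h of compound exposure in a concentration series. The subsequent BugLite luminescent read reports ARE-luciferase activity.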
Nrf2 block: blocks Nrf2 signaling | Potency, µM (series often up to 46 µM), inactives show at the highest dose activity change, negative = inhibition, most hits filed as inhibitors | A549 ARE-Fluc reporter, luciferase luminescence, 18-24 h | 360,000 tested, 2.1% active; also: % is scaled to controls: 0 for no effect and ±100 for the full control effect; nearly all actives have a fitted effect of over 60% in size
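Concentration-response testing used A549 ARE_Fluc cells at 5000 cells/well. Following an 18-24 h compound incubation, viability was read by fluorescence (Ex 405/Em 525) and luciferase output by luminescence.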
TGFb SMAD3 inh: inhibitors of TGF-b signaling. HepG2 CAGA-GFP TGF-b/SMAD3 reporter, GFP fluorescence, 18 h; TGF-beta stimulated, 500 pg/mL final. Potency, µM (top dose mostly 46.1 µM), for inactives: top-dose activity, negative = inhibition, usual class: inhibitors. 410,000 tested, 1.2% active. AID 588855; also: % is scaled to controls: 0 for no effect and ±100 for the full control effect; nearly all actives have a fitted effect of over 65% in size
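Inhibition was scored as loss of TGF-beta-induced (500 pg/mL final, 18 hours, 37 degrees C) GFP in HEPG2 cells carrying a CAGA-GFP reporter, in DMEM with 1% FBS. Well GFP was summed per cell; Activity was normalised to unstimulated and stimulated DMSO wells, then concentration-response fitting.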
Starred values were filed as active, the others as inactive; ? = inconclusive; / = no result shown; [ ] = remark or other dose. Calls follow the shape of the dose curve; as a rule, active = well fitted curve in the direction sought with a large enough effect; inconclusive = small, poorly fitted or top-dose-only effect, or another doubt; inactive = no such curve, though single readings can be large; an effect the other way counts as inactive or inconclusive. Potency is read from the fitted curve at half-maximal effect.

SMILES	HepG2 viability	Nrf2 ARE act	A549 viability	Nrf2 block	TGFb SMAD3 inh
CC(=O)c1ccccc1Oc1cc(NN2CCCCC2)c([N+](=O)[O-])cc1[N+](=O)[O-]	-32%	1%	-19%	26µM*	-17%
CN(CC(=O)Nc1ccc(Cl)cc1)C(=O)c1ccc(N2CCCC2=O)cc1	-15%	4%	8%	6%	-10%
CC(=O)Nc1ccc(-c2nnc(SCC(=O)Nc3ccc4c(c3)oc3ccccc34)n2C)cc1	-19%	5%	-23%	?	-7%
CC(C)=CCC1=C(OCC(=O)O)C(=O)c2ccccc2C1=O	11µM*	-4%	-9%	-12%	14µM*
Cc1ccc(-n2c(O)c(C=Nc3cc(C)on3)c3ccccc3c2=O)c(C)c1	-20%	0%[9.22 µM]	?	23µM*	-10%
CC1=C(C(=O)N(C)C)CC(CC(=O)NC(c2ccccc2)c2ccccc2)C(=O)N1Cc1ccc(C(C)(C)C)cc1 (stereo unspecified)	-5%	0%	/	/	?
C[C@H](CO)N1C[C@H](C)[C@@H](CN(C)Cc2ccc(-c3ccccc3)cc2)Oc2c(NS(=O)(=O)c3ccccc3)cccc2C1=O	-23%	-1%	-17%	?	?
COc1cccc(NC(=O)C2CCN(S(=O)(=O)c3ccc4c(c3)NC(=O)C(C)S4)CC2)c1 (stereo unspecified)	-12%	4%	-7%	?	?
CCCCN(C)C(=O)c1ccc2c(c1)N(Cc1ccc(F)cc1)C(=O)c1ccccc1S2(=O)=O	-17%	7%	?	16µM*	/
O=C(Nc1ccc(N2CCN(C(=O)c3ccco3)CC2)c(Cl)c1)c1cc2ccccc2o1	-13%	0%	?	18µM*	1%
CCC(CO)Oc1cc(NCc2ccccc2)c2ncn(C(C)C)c2c1 (stereo unspecified)	-28%	-5%	1%	0%	?
O=C(C(Cc1ccccc1)n1cccc1)N1CCN(Cc2ccccc2)CC1 (stereo unspecified)	-24%	-1%	2%	12%	-4%
CCOc1cc(S(=O)(=O)n2ccnc2C(C)C)ccc1Cl	-16%	0%	5%	/	-29%
COC(=O)c1sc2cccc(F)c2c1S(=O)(=O)Nc1cc(OC)cc(OC)c1	-1%	?	10%	17%	?
CC(C)Cc1ccc(C(C)/C=C2/CCC(CN3CCCCC3)C2=O)cc1 (stereo unspecified)	-72%	13µM*	17%	-8%	16µM*
COc1ccc(C2(CNC(=O)/C=C/c3ccco3)CCCC2)cc1OC	-25%	?	-7%	5%	-1%
C#CCN(C[C@@H]1[C@@H](OC(=O)NCCCCCC)[C@@H](OC(=O)NCCCCCC)Cn2c(=O)ccc(=O)n21)S(=O)(=O)c1ccc(C)cc1	6.3µM*	?	/	/	6.3µM*
COc1cc2c(cc1OC)C(c1ccc(-c3ccc(Cl)cc3Cl)o1)=NCC2	-65%	4%	?	?	14µM*
Cn1c2c(c(=O)n(C)c1=O)C(C(F)(F)F)(C(F)(F)F)N=C(c1ccc(Cl)cc1)N2	-24%	1%	5.8µM*	2.3µM*	1.8µM*
COc1ccc(NC(=S)N(CCCN2CCC(C)CC2)Cc2cccs2)cc1Cl	-27%	4%	-12%	10%	?
CCOc1cc(Cl)c(S(=O)(=O)NCCCn2ccnc2)cc1Cl	-15%	0%	-9%	16µM*	-30%
Cc1ccc(-c2noc(CN(C)C(=O)c3ccoc3C)n2)cc1	-3%	0%	-1%	26%	1%
Fc1ccc(NC(=S)N2CCN(C/C=C/c3ccccc3)CC2)c(F)c1	5%	6%	-30%	21µM*	?
CCOC(=O)c1c(C)[nH]c(C=O)c1Cc1cccc(Cl)c1	-13%	0%	?	26µM*	0%
Cc1oc(C)c(S(=O)(=O)NCc2cccs2)c1C(=O)O	9%	-1%	19%	0%	-2%
SMILES	HepG2 viability	Nrf2 ARE act	A549 viability	Nrf2 block	TGFb SMAD3 inh
CC(C)N1CCc2c(sc(NC(=O)c3ccc(S(=O)(=O)N4CCc5ccccc54)cc3)c2C(N)=O)C1	13µM*	-6%	?	?	?
Cn1c(CC(=O)Nc2ccccc2F)nnc1SCC(=O)Nc1nncs1	-4%	2%	1%	-16%	-20%
O=C(CCNC(=O)Cn1cnc2ccccc2c1=O)NCC1COc2ccccc2O1 (stereo unspecified)	13µM*	1%	-1%	2%	0%
Cc1cccc(Cn2c(=O)n3nc(-c4ccccc4)nc3c3ccccc32)c1	3%	0%	-6%	15µM*	?
O=C(Oc1cccc2cccnc12)c1ccco1	-53%	?	-6%	-3%	13µM*
CCOC(=O)c1cc(-c2ccccc2)sc1NC(=O)COC(=O)c1cccc(S(N)(=O)=O)c1	-104%	1%	-3%	-19%	?
